Test systems include T-47D breast; BT-549 breast; MDA-MB-435 melanoma; SW-620 colon; MCF7 breast; HCT-116 colon; HCC-2998 colon; KM12 colon.
Test in all cases: NCI-60 one-dose screen, 48 h (100 = growth as untreated, 0 = no growth, -100 = all killed)
Holding throughout (conditions): 10 µM unless noted

Among the data in PubChem BioAssay (NCI) are growth values, retold here.

Structures are written as SMILES. This is part of a sample that, as a whole, favours compounds with a hit. Of some 83,000 tested, about 20% had one in any assay.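 Activity criterion: percent growth below 10, measured after cells in 96-well plates were exposed to a single compound concentration for 48 hours.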 A number with no mark means an inactive call. Calls of active or inactive are those of the source.

With `CC[C@H](C)[C@H](N)C(=O)O`, the growth is 104% with T-47D breast; 108% with BT-549 breast; 98.8% in the assay on MDA-MB-435 melanoma; 103% in the assay with SW-620 colon; 103% with MCF7 breast; 115% in the assay with HCT-116 colon. Also, the figures for the growth with HCC-2998 colon and in the assay with KM12 colon were 106% and 99.5%, respectively.

Consider `CCCCCCCCN(CCCCCCCC)C(=O)CCl`, for which the growth was 89.7% with T-47D breast; 98.5% with BT-549 breast; 108% with MDA-MB-435 melanoma; 104% with SW-620 colon; 99.6% in the assay on MCF7 breast; 90.8% in the assay with HCT-116 colon. For the same compound, the figures for the growth with HCC-2998 colon and in the assay on KM12 colon were 103% and 112%, respectively.

With `CC(C)(C)[Si](C)(C)OC1[C@@H](CNC(N)=O)O[C@@H](n2cnc3c(NC(=O)Nc4ccccc4)ncnc32)[C@H]1O[Si](C)(C)C(C)(C)C` (stereo partly drawn), the growth in the assay with T-47D breast was 64.6%; in the assay with BT-549 breast, 80.1%; with MDA-MB-435 melanoma, 53%; with SW-620 colon it was 62%; in the assay on MCF7 breast, 17.9%; in the assay on HCT-116 colon it was 0.343% (active). The growth in the assay on HCC-2998 colon is 19%; in the assay on KM12 colon it was 48.9%.

On to `NC(N)=N/N=C/c1ccc(Cl)cc1`, for which the growth in the assay on T-47D breast is 91.5%; with BT-549 breast it was 77.4%; with MDA-MB-435 melanoma it was -53.2% (active); with SW-620 colon, 24.5%; in the assay with MCF7 breast, 23.5%; in the assay on HCT-116 colon, 50.8%. The growth in the assay on HCC-2998 colon was 86.8%; in the assay with KM12 colon, 15.5%.

Regarding `Nc1nc(N)c2cc(NCc3ccc(Cl)c(Cl)c3)ccc2n1`, the growth is -81.3% (active) in the assay with T-47D breast; 46.3% in the assay on BT-549 breast; -68.1% (active) with MDA-MB-435 melanoma; -77.4% (active) with SW-620 colon; -72.8% (active) in the assay on MCF7 breast; -88.2% (active) with HCT-116 colon. Besides, the growth in the assay with HCC-2998 colon is -85.9% (active); in the assay with KM12 colon, -94.4% (active).

Regarding `CN1C(=O)N(C)C2C1NN=c1s/c(=C\c3ccc(Br)cc3)c(=O)n12` (stereo not drawn), the growth with T-47D breast is 28.7%; in the assay on BT-549 breast it was 50.8%; in the assay with MDA-MB-435 melanoma it was -50.4% (active); in the assay on SW-620 colon, 20%; in the assay with MCF7 breast it was 13.4%; in the assay with HCT-116 colon, 25%. For the same compound, the growth in the assay on HCC-2998 colon was 53%; with KM12 colon, 23.3%.

Consider `O=C(CC(=O)C(F)(F)C(F)(F)C(F)(F)F)c1cc2ccccc2o1`, for which the growth in the assay with T-47D breast is 96%; with BT-549 breast, 111%; in the assay with MDA-MB-435 melanoma it was 104%; with SW-620 colon it was 97.6%; with MCF7 breast, 103%; in the assay with HCT-116 colon, 102%. In addition, the growth in the assay on HCC-2998 colon was 113%; in the assay with KM12 colon, 104%.

Take `COC(=O)c1ccc2c(c1)nc(-c1ccc(Cl)cc1)n2-c1cc(C(C)(C)C)[nH]n1`: the growth in the assay with T-47D breast is 76.9%; in the assay on BT-549 breast it was 43.9%; in the assay on MDA-MB-435 melanoma, -12.3% (active); in the assay with SW-620 colon, 49.1%; in the assay with MCF7 breast it was 25.1%; in the assay with HCT-116 colon, 28.5%. The growth in the assay on HCC-2998 colon was 68.1%; in the assay on KM12 colon, 34.6%.

Take `CCOC(=O)c1ccc2c(c1)[n+](=O)c(C(=O)c1ccc3ccccc3c1)c(C(F)(F)F)n2[O-]`: the growth was -91.1% (active) in the assay on T-47D breast; -48.5% (active) with BT-549 breast; -78% (active) with MDA-MB-435 melanoma; -89.6% (active) in the assay on SW-620 colon; -93.1% (active) in the assay with MCF7 breast; -100% (active) with HCT-116 colon. The results for the growth with HCC-2998 colon and with KM12 colon were -97.6% (active) and -92% (active), respectively.

For the compound `O=C(N/N=C\c1cc(Br)ccc1O)c1ccncc1`, the growth in the assay with T-47D breast is -3.65% (active); in the assay with BT-549 breast, 45.2%; in the assay on MDA-MB-435 melanoma, 64.1%; in the assay with SW-620 colon, 37.7%; in the assay on MCF7 breast, 2.38% (active); in the assay with HCT-116 colon it was 21%. Further, the growth was 42.7% with HCC-2998 colon and 25.8% with KM12 colon.

Regarding `C=CCOC(=O)C1=C(C)NC2=C(C(=O)CCC2)C1c1ccc(F)cc1` (stereo not drawn), the growth in the assay with T-47D breast is 89.4%; in the assay with BT-549 breast, 99.4%; with MDA-MB-435 melanoma, 101%; in the assay on SW-620 colon it was 94.4%; with MCF7 breast, 95.6%; in the assay with HCT-116 colon, 92.3%. In addition, the growth in the assay on HCC-2998 colon was 104%; in the assay on KM12 colon, 93.8%.

Consider `CC(C)[C@@]12C[C@@H](OC(=O)[C@H]3CO3)[C@@](C)(O1)[C@@H]1CC[C@@H](C)[C@H]1[C@@H]2OC(=O)/C=C/c1ccccc1`, for which the growth in the assay with T-47D breast was 49.4%; in the assay on BT-549 breast it was 21.4%; with MDA-MB-435 melanoma it was 98.2%; in the assay on SW-620 colon it was 94.8%; in the assay with MCF7 breast it was 62.4%; in the assay on HCT-116 colon it was 65.8%. Moreover, the growth in the assay on HCC-2998 colon was 105%; in the assay with KM12 colon, 103%.

As for `COC(=O)CSc1ccc(Cl)cc1`, the growth is 98.7% in the assay on T-47D breast; 105% in the assay with BT-549 breast; 107% in the assay with MDA-MB-435 melanoma; 106% in the assay with SW-620 colon; 97.2% in the assay on MCF7 breast; 95.5% in the assay with HCT-116 colon. Also, the growth is 97.4% with HCC-2998 colon and 111% in the assay on KM12 colon.

In the case of `COc1cc(/C=C/c2cc(/C=C/c3ccc(O)c(OC)c3)n(C(=O)Nc3ccc(F)c(Cl)c3)n2)ccc1O`, the growth in the assay with T-47D breast is 2.29% (active); in the assay on BT-549 breast, -24.2% (active); in the assay with MDA-MB-435 melanoma, -25.9% (active); in the assay with SW-620 colon, 2.03% (active); in the assay with MCF7 breast it was 2.06% (active); with HCT-116 colon it was 2.15% (active). Moreover, the growth in the assay with HCC-2998 colon is 9.75% (active); in the assay with KM12 colon, 0.0776% (active).

With `CC(C)c1ccc(-c2cnc3nonc3n2)cc1`, the growth in the assay on T-47D breast is 42.5%; in the assay with BT-549 breast, 7.62% (active); in the assay with MDA-MB-435 melanoma, 23.7%; in the assay with SW-620 colon, 29.8%; in the assay with MCF7 breast, 11.5%; with HCT-116 colon it was 10.2%. Moreover, the growth is 61.1% with HCC-2998 colon and 31.2% with KM12 colon.

Regarding `O=C(CSc1nnc(Cc2ccccc2Nc2c(Cl)cccc2Cl)n1-c1ccccc1)N1N=C(c2ccc3ccccc3c2)CC1c1ccc(Cl)cc1` (stereo not drawn), the growth is 71.5% with T-47D breast; 103% in the assay on BT-549 breast; 98.8% in the assay on MDA-MB-435 melanoma; 108% in the assay on SW-620 colon; 95% with MCF7 breast; 86.4% with HCT-116 colon. The growth with HCC-2998 colon is 93.7%; in the assay on KM12 colon it was 108%.
